PubChem BioAssay (Tox21)
Results filed as inconclusive are left out. Activity calls are given as the source filed them. Unless noted, calls come from the whole dose curve; as a rule, active = well fitted curve in the direction sought with a large enough effect in the repeat runs; inconclusive = weak or mixed curves; inactive = no such curve, though single readings can be large; an effect the other way counts as inactive or inconclusive.

Key:
[1] = qHTS assay for small molecule agonists of the p53 signaling pathway (AID 651631; calls by dose curve; note: nearly all actives have a fitted effect of over 15% in size)
Procedure, shortened: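 p53RE-bla HCT-116 cells; compounds 16 h, 37 °C; LiveBLAzer B/G FRET substrate 2 h RT; fluorescence intensity read-out, qHTS format.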

[2] = qHTS assay for small molecules that induce genotoxicity in human embryonic kidney cells expressing luciferase-tagged ATAD5 (AID 651632); note: nearly all actives have a fitted effect of over 15% in size
Procedure, shortened: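 Luminescent reporter readout, HEK293T ATAD5-luc line: 16 hr drug exposure (37C, 5% CO2) followed by Amplite, 30 min RT.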

[3] = qHTS assay for small molecule agonists of the p53 signaling pathway - cell viability (AID 651633; calls by dose curve;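 note: p53RE-bla HCT reporter cells with a stable beta-lactamase p53 reporter; series mostly up to about 83 µM; nearly all actives have a fitted effect of over 30% in size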)
Procedure, shortened: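 p53RE-bla cells, seeded at 4,000 per well and rested 5 h at 37 C/5% CO2, received compounds in DMSO for 16 h at 37 C. CellTiter-Glo was then added, and luminescence was read after 30 min at room temperature to gauge cytotoxicity.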

[4] = qHTS assay for small molecules that induce genotoxicity in human embryonic kidney cells expressing luciferase-tagged ATAD5 - cell viability (AID 651634; calls by dose curve; note: nearly all actives have a fitted effect of over 25% in size)
Procedure, shortened: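 Viability read: CellTiter-Fluor fluorescence, 30 min at 37C. Cells: HEK293T, luciferase-tagged ATAD5. Exposure: 15.5 hr, 37C, 5% CO2, compound or DMSO vehicle.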

[5] = qHTS assay for small molecule disruptors of the mitochondrial membrane potential - cell viability (AID 720634; calls by dose curve;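 note: human HepG2 liver cancer cells; series mostly up to about 83 µM; nearly all actives have a fitted effect of over 20% in size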)
Procedure, shortened: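 HepG2, 1 hr compound, 37 C. ATP luminescence via CellTiter-Glo, 30 min RT, same well as m-MPI.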

[6] = qHTS assay to test for compound auto fluorescence at 590 nm (red) in HepG2 cells (AID 720674)
Procedure, shortened: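 Rose Bengal sodium served as the red fluorophore standard. HepG2 monolayers (overnight attachment, MEM with 10% FBS) were exposed to test compounds for 1 hr at 37 C and read at Ex 540/Em 590 nm.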

[7] = qHTS assay to test for compound auto fluorescence at 535 nm (green) in HepG2 cells (AID 720675)
[8] = qHTS assay to test for compound auto fluorescence at 460 nm (blue) in HEK293 cells (AID 720678)
Procedure, shortened: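 HEK293 cells (2,000 per well, medium with 10% dialyzed FBS) attached for 4-5 hr at 37C, then received compound and stood overnight at 37C, 5% CO2. Blue fluorescence was read at Ex/Em 405/460 nm and expressed relative to triamterene.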

[9] = qHTS assay to test for compound auto fluorescence at 590 nm (red) in HEK293 cells (AID 720679)
Procedure, shortened: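 HEK293 cells (2,000/well, medium with 10% dialyzed FBS) attached for 4-5 hr at 37C, received 23 nL compound and were incubated overnight at 37C, 5% CO2. Red fluorescence was then read at 540/590nm Ex/Em, referenced to Rose Bengal sodium.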

[10] = qHTS assay to test for compound auto fluorescence at 535 nm (green) in HEK293 cells (AID 720680)
[11] = qHTS assay to test for compound auto fluorescence at 460 nm (blue) in HEK293 cell free culture (AID 720681)
Procedure, shortened: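 Test compounds were pinned into cell-free culture medium (DMEM with 10% FBS) and fluorescence was read directly at Ex/Em 405/460 nm. Signals were expressed as fluorescence equivalents of triamterene, with DMSO vehicle as control.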

[12] = qHTS assay to test for compound auto fluorescence at 535 nm (green) in HEK293 cell free culture (AID 720682)
Procedure, shortened: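 Cell-free medium (DMEM, 10% FBS) receives compound or DMSO by pintool. Plate read directly at Ex 485/Em 535 nm. Signal converted to fluorescein equivalency.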

[13] = qHTS assay to test for compound auto fluorescence at 590 nm (red) in HEK293 cell free culture (AID 720683)
Procedure, shortened: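 Tox21 10K library compounds were pinned into cell-free DMEM with 10% FBS and fluorescence was read at excitation 540 nm. Activity is expressed as Rose Bengal sodium equivalency.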

[14] = qHTS assay to test for compound auto fluorescence at 590 nm (red) in HepG2 cell free culture (AID 720684)
Procedure, shortened: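 Red fluorescence (540 nm excitation, 590 nm emission) was measured after compound transfer into cell-free MEM supplemented with 10% FBS. Values are equivalencies against Rose Bengal sodium.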

[15] = qHTS assay to test for compound auto fluorescence at 460 nm (blue) in HepG2 cell free culture (AID 720685)
Procedure, shortened: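 Compound (23 nL) or DMSO pinned into cell-free MEM with 10% FBS; blue fluorescence read at 405/460 nm excitation/emission, expressed as auto-fluorescence equivalency to triamterene.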

[16] = qHTS assay to test for compound auto fluorescence at 535 nm (green) in HepG2 cell free culture (AID 720686)
[17] = qHTS assay to test for compound auto fluorescence at 460 nm (blue) in HepG2 cells (AID 720687)
Procedure, shortened: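 Cells (2,000/well in MEM with 10% FBS) attached overnight at 37 C, then were exposed to compound or DMSO for 1 hr at 37 C, 5% CO2. Fluorescence read at Ex/Em 405/460 nm, expressed as triamterene-equivalent signal.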

[18] = biological target: Glucocorticoid receptor (Homo sapiens) (UniProt P04150); experiment: qHTS assay to identify small molecule agonists of the glucocorticoid receptor (GR) signaling pathway (AID 720691; active = well fitted activation curve with a large enough effect in the signal ratio in the repeat runs, not every such curve was filed as active; the % refers to the signal ratio)
Chain of Glucocorticoid receptor (Homo sapiens) (P04150 whole entry, looked up): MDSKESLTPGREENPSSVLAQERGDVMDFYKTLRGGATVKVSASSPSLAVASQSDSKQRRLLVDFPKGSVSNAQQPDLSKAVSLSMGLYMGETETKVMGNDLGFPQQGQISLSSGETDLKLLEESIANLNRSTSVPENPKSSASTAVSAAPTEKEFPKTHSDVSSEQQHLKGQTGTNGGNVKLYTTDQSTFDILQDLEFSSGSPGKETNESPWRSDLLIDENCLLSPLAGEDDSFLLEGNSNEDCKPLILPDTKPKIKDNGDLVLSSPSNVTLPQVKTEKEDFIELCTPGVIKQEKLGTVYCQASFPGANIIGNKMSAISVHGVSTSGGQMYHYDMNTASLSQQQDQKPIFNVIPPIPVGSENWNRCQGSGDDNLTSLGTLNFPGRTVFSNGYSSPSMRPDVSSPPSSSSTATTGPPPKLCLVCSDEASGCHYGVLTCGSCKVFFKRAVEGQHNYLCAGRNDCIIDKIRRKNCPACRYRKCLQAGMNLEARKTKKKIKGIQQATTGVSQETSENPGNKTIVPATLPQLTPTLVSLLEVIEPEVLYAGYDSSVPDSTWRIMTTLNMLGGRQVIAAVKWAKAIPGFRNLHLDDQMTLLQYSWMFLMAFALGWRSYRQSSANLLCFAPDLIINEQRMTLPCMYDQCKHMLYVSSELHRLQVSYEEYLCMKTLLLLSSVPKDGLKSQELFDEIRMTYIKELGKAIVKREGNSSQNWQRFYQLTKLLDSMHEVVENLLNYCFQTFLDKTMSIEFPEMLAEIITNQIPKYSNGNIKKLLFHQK
Procedure, shortened: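 qHTS in GR-bla HeLa cells: 4 h settling at 37 C/5% CO2, 18 h compound incubation at 37 C, 2 h LiveBLAzer B/G FRET substrate at room temperature, fluorescence intensity measured.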

[19] = biological target: Glucocorticoid receptor (Homo sapiens) (UniProt P04150); experiment: qHTS assay to identify small molecule antagonists of the glucocorticoid receptor (GR) signaling pathway (AID 720692; active = well fitted inhibition curve with a large enough effect in the signal ratio in the repeat runs, not every such curve was filed as active; the % refers to the signal ratio)
Procedure, shortened: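 Inhibition of glucocorticoid signalling is measured in HeLa cells with a GRE-controlled beta-lactamase reporter; cells are co-treated with compound and 5 nM dexamethasone (final) for 18 h before FRET substrate readout.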

[20] = qHTS assay for small molecule disruptors of the mitochondrial membrane potential (AID 720635)
Procedure, shortened: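 HepG2 cells (2,000/well) attached overnight at 37C, then took compound for 1 hr at 37C, 5% CO2. Mito-MPS dye was added for 30 min; fluorescence was read at 490/535 nm (monomers) and 540/590 nm (aggregates).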

Measured: Potency

CC(=O)Nc1ccc(S(N)(=O)=O)cc1
inactive: [1] | [2] | [3] | [4] | [5] | [6] | [7] | [8] | [9] | [10] | [11] | [12] | [13] | [14] | [15] | [16] | [17] | [18] | [19]

O=C(O)CNC(=O)c1ccc([N+](=O)[O-])cc1
inactive: [1] | [2] | [3] | [4] | [20] | [6] | [7] | [8] | [9] | [10] | [11] | [12] | [13] | [14] | [15] | [16] | [17]

C=C(C)C(=O)OCCCCCCCC(C)C
inactive: [1] | [2] | [3] | [4] | [6] | [7] | [8] | [9] | [10] | [11] | [12] | [13] | [15] | [16] | [17] | [18]

NS(=O)(=O)c1cc2c(cc1Cl)NC(C1CC3C=CC1C3)NS2(=O)=O (stereo not given)
inactive: [1] | [2] | [3] | [4] | [5] | [6] | [7] | [8] | [9] | [10] | [11] | [12] | [13] | [15] | [16] | [17] | [18] | [19]

Cc1cccn2c(=O)c(-c3nnn[nH]3)cnc12
inactive: [1] | [2] | [3] | [4] | [6] | [7] | [8] | [9] | [10] | [11] | [12] | [13] | [14] | [15] | [16] | [17] | [18] | [19]

C=CCOCC(CC)(CO)COCC=C
inactive: [1] | [2] | [3] | [4] | [20] | [6] | [7] | [8] | [9] | [10] | [11] | [12] | [13] | [14] | [15] | [16] | [17] | [18]

COc1c(N2C[C@@H]3CCCN[C@@H]3C2)c(F)cc2c(=O)c(C(=O)O)cn(C3CC3)c12
inactive: [1] | [2] | [3] | [4] | [5] | [6] | [7] | [8] | [9] | [10] | [11] | [12] | [13] | [15] | [16] | [17]

CN(C)CCCNCCCN(C)C
inactive: [1] | [2] | [3] | [4] | [6] | [7] | [8] | [9] | [10] | [11] | [12] | [13] | [14] | [15] | [16] | [17] | [18] | [19]
